The source of these data is PubChem BioAssay (NCATS).

Results filed as inconclusive are left out. Activity calls are given as the source filed them. The call rests on the fitted dose curve; in most records, active means well fitted inhibition curve with a large enough effect; inconclusive means small, poorly fitted or top-dose-only effect; inactive means flat fitted curve, though single readings scatter.
On the % scale 0 is the no-effect control and ±100 the full control effect.

The target of this experiment is Calcium and integrin-binding protein 1 (Homo sapiens) (UniProt Q99828). Put plainly: Primary qHTS for Identification of Calcium Integrin Binding Protein 1 (CIB1) Competitor (AID 1508620). Further: top concentration of the series differs between compounds. To be noted: CIB1-GST / FITC-alphaIIb peptide fluorescence polarization; series mostly up to 114 µM; activity change, negative = inhibition: at the top concentration. The gist of the method: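 Fluorescence polarization competition: GST-tagged CIB1 (1 uM final) preincubated with compound 15 min at room temperature, then FITC-labelled alphaIIb peptide (100 nM final) added. After 15 min at room temperature, polarization read at Ex 480/Em 540.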
Sequence of Calcium and integrin-binding protein 1 (Homo sapiens) (Q99828 whole entry, looked up): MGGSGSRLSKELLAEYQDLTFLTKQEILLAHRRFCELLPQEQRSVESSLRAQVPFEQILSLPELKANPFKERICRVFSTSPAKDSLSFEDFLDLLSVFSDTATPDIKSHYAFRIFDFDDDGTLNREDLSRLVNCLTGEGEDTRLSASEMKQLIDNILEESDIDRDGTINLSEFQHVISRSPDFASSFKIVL
On to `COc1cccc(C2c3c(ncn(-c4cccc(Br)c4)c3=N)Oc3ccc4ccccc4c32)c1` (stereo not drawn), for which the “activity change, negative = inhibition” value was 3.79% (inactive). As for `CN(Cc1ccco1)c1ncnc2ccc(-c3cccc(Cl)c3)cc12`, the “activity change, negative = inhibition” value is 4.21% (inactive).

Regarding `O=C(Cc1ccc(Cl)c(Cl)c1)Nc1ccc(S(=O)(=O)Nc2ccccc2)cc1`, the “activity change, negative = inhibition” value was -11.1% (inactive). On the same count and under the same terms, next, `NC(=O)C1CCN(c2nc(-c3cccc(Cl)c3)cs2)CC1`: 1.55% (inactive); `O=C(COc1ccc(F)cc1)NCCc1nc2ccccc2[nH]1`: 0.396% (inactive).

For the molecule `Cc1ccc(OCCn2c(CCNC(=O)c3cccc4cc[nH]c34)nc3ccccc32)cc1`, the “activity change, negative = inhibition” value was 5.56% (inactive). In the case of `FC(F)(F)c1cccc(Nc2ccc(CNc3nc(-c4ccccc4C(F)(F)F)nc4ccccc34)cc2)c1`, the “activity change, negative = inhibition” value is 4.13% (inactive). On to `O=C(OCC#CCSc1nnc(-c2cccc3ccccc23)o1)C1CCC1`, for which the “activity change, negative = inhibition” value was -3.57% (inactive). For `O=C(Nc1ccc(-c2ccccc2)cc1)Nc1nnc(-c2ccncc2)s1`, the “activity change, negative = inhibition” value was -4.01% (inactive).

Take `O=C(OCC#CCSc1nnc(-c2cccc3ccccc23)o1)c1ccsc1`: the “activity change, negative = inhibition” value is 1.84% (inactive).

In the case of `Cc1cccc(CNc2ccnc(-c3ccc(C(F)(F)F)cc3)n2)c1`, the “activity change, negative = inhibition” value was 2.56% (inactive).

In the case of `CNc1cccc(S(=O)(=O)N2CCCN(S(=O)(=O)c3ccc4c(c3)OCCO4)CC2)c1`, the “activity change, negative = inhibition” value is -6.83% (inactive). As for `CCC(C)N(C)C(=O)Cn1nc(-c2ccc(C)cc2)ccc1=O` (stereo not drawn), the “activity change, negative = inhibition” value is -2.83% (inactive). On to `Cc1ccc(NS(=O)(=O)c2ccc3c(c2)N(C)CCO3)cc1C`, for which the “activity change, negative = inhibition” value is -2.24% (inactive). Regarding `Cc1ccnc(NC(=S)N2CCN(c3ccc(Cl)c(Cl)c3)CC2)c1`, the “activity change, negative = inhibition” value was -8.7% (inactive). The same measure, in the same setting: in the case of `CCCCN(C)C(=O)Cn1nc(-c2ccc(OC)cc2)ccc1=O` it was 0.31% (inactive). With `Cc1cccc(C(=O)NC2CCN(C#N)CC2)c1`, the Potency result was “inactive”.

In the case of `COc1ccc(NC(=O)c2cnn3c(C)cc(C)nc23)cc1`, the “activity change, negative = inhibition” value was 2.74% (inactive).
